# Rin1 Abl inh = inhibitors of Rin1-Abl protein binding, primary screen, biochemical, TR-FRET. Tyrosine-protein kinase ABL1 (Homo sapiens) + Ras and Rab interactor 1 (Homo sapiens), …. inhibition, % at 7.35 µM. actives 0.4% (n = 360,000). AID 588664, 2011; in the data active = inhibition above about 5%, passing the limit was not always enough
# Rpn11 block = Rpn11 (PSMD14) deubiquitinase inhibitors, primary screen, biochemical, fluorescence polarization, uHTS; human 26S proteasome, Ub4-pepOG fluorescence polarization; 20S core pre-blocked with epoxomicin; inhibition, % at 20 µM; AID 588493, 2011; 26S proteasome non-ATPase regulatory subunit 14 (Homo sapiens), O00487; actives 0.59% (n = 360,000);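 active = inhibition at 20 µM, scaled to each plate's controls, above about 33%, limit read from the data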
# IDE cell activ = human IDE activators in live cells, primary screen, fluorescence polarization, HEK cells, FAbeta-B substrate. activation, % at 5.96 µM. Insulin-degrading enzyme (Homo sapiens), P14735. FAbeta-B cleavage; 0% vehicle, 100% cell-free pure enzyme wells. actives 0.073% (n = 340,000);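 active = activation above the mean of all tested compounds plus 3 SD, set per screening campaign, cut at about 17% in these data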
# Target sequence (P14735 whole entry, looked up): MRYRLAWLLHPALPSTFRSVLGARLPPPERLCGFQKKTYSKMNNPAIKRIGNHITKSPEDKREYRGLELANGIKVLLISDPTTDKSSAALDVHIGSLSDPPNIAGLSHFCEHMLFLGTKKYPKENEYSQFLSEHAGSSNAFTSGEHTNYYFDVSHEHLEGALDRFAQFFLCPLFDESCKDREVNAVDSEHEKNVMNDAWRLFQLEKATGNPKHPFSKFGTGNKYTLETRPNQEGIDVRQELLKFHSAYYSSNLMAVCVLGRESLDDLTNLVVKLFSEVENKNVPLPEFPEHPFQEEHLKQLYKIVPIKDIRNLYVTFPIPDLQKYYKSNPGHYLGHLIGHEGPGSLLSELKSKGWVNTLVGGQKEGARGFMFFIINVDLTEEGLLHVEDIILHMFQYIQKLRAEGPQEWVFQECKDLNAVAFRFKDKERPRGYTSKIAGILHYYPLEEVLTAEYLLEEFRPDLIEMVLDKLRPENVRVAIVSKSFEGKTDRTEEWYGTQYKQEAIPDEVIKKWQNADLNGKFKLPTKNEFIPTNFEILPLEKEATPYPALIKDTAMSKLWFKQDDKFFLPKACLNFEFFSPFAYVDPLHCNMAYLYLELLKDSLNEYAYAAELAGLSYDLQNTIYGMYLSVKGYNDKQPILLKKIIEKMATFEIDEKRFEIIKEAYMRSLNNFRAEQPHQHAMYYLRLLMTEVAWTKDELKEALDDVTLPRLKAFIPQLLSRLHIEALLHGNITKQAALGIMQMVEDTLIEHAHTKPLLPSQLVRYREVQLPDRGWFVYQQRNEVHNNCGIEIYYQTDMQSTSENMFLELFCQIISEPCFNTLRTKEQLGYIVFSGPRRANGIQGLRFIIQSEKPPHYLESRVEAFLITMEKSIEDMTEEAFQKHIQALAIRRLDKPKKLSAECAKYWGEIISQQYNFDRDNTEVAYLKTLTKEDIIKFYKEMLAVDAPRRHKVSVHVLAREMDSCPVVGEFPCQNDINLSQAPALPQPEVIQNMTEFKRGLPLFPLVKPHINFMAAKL
# TPT1 inh = Candida albicans TPT1 enzyme inhibitors, primary screen, biochemical, fluorescence polarization | AID 1962, 2009 | tRNA 2'-phosphotransferase TPT1 (Candida albicans SC5314) | recombinant caTPT1, FP RNA substrate dephosphorylation | inhibition, % at 5 µM | actives 0.81% (n = 300,000);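 active = inhibition above the mean of all tested compounds plus 3 SD, set per screening campaign, cut at about 24% in these data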;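 note: plate controls were DMSO alone for no effect and ferristatin control at 100 nM for full effect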
# IDE cell inh = human IDE inhibitors in live cells, primary screen, fluorescence polarization, HEK cells, FAbetaB substrate; FAbetaB cleavage; inhibition, % at 5.59 µM; actives 0.41% (n = 320,000); AID 434962, 2010;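 active = percent inhibition above the average of all tested compounds plus 3 SD, set per screening campaign, cut at about 16% in these data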;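 note: IDE supplied by intact live HEK cells; FP after avidin binding of uncleaved biotin substrate so inhibition keeps polarization high; 0% = DMSO wells and 100% = 60 µM reference IDE inhibitor Ii1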
# Calb FLC = C. albicans growth inhibition with fluconazole, primary screen, CaCi-2 strain, Alamar Blue fluorescence; C. albicans CaCi-2 (fluconazole-resistant clinical isolate) + fluconazole, 48 h; growth inhibition, % (test concentration not listed); actives 0.57% (n = 300,000);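 active = growth inhibition above about 58% in most replicates, limit read from the data, passing the limit was not always enough; inconclusive = exactly half the replicates above a set limit; inactive = most replicates below a set limit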;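 note: all wells also contain fluconazole at 8 µg/ml as a sub-toxic cotreatment; 0% = median of DMSO wells and 100% = median of geldanamycin control wells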
# Rpn11 inh conf = Rpn11 (PSMD14) deubiquitinase inhibitors, confirmation, biochemical, fluorescence polarization, single concentration; shares compounds with Rpn11 block; purified human 26S proteasome, Ub4-pepOG fluorescence polarization; proteasome pretreated with epoxomicin; inhibition, % at 20 µM; actives 29% (n = 1,900); AID 602318, 2012
# MMP-2 inh = MMP-2 enzyme inhibition, confirmation, counter-screen for RPN11 inhibitor project, biochemical, fluorescence, single concentration | recombinant MMP-2, FRET peptide cleavage fluorescence | shares compounds with Rpn11 block | AID 602330, 2012 | inhibition, % at 20 µM | actives 4% (n = 1,900);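 note: human MMP-2 activated beforehand with APMA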
# Thrombin inh = bovine thrombin protease inhibition, confirmation, counter-screen for Rpn11 inhibitor project, biochemical, fluorescence polarization, single concentration; shares compounds with Rpn11 block; bovine thrombin cleavage of Ub4-pepOG; inhibition, % at 20 µM; actives 13% (n = 1,900); AID 602333, 2012;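 active = mean inhibition at least 40% at 20 µM, or signal 3 deviations below plate average, so some actives read negative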;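 note: plate controls were thrombin with DMSO for no effect and buffer wells lacking thrombin for full effect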
# Numbers without * were called inactive; ? = inconclusive; / = no result given. Compounds with a hit are over-represented: about 2.3% of the library has one in this group of screens. Cut-off read from the data, not from the text of the source, unless noted: active = inhibition above about 40%; inactive = the rest.
SMILES,Rin1 Abl inh,Rpn11 block,IDE cell activ,TPT1 inh,IDE cell inh,Calb FLC,Rpn11 inh conf,MMP-2 inh,Thrombin inh
COc1ccccc1-n1cc(C(=O)c2cc(Cl)ccc2O)cc(C#N)c1=O,1,47*,1,13,13,-7,17,-23,8
COC(=O)[C@@H](Cc1ccc(O)cc1)NC(=O)[C@H]1CCC(=O)N1C(=O)OCc1ccccc1,2,-3,6,-2,8,-4,/,/,/
O=C(CCC(=O)c1cccs1)OCC(=O)N1CCN(C(=O)c2ccco2)CC1,1,33*,2,-5,8,-5,-4,-20,-8
CCOCCCNC(=O)/C(C#N)=C/c1ccc([N+](=O)[O-])o1,2,37*,-10,0,2,2,18,-31,18
Cn1cc(S(=O)(=O)CC(=O)N2CCCc3ccccc32)c2ccccc21,-2,70*,7,0,-5,-1,-3,-28,-4
COc1ccc(-c2ccc(/C=C3/C(=N)N4C=CSC4=NC3=O)o2)c([N+](=O)[O-])c1,-3,41*,4,15,0,-6,3,-13,13
Cc1cc(NC(=O)CCC(=O)N(c2ccccc2)C(C(=O)NC2CCCC2)c2ccccc2)no1 (stereo not drawn),1,44*,1,-3,4,?,-17,-52,-14
S=C(Nc1cc(Cl)ccc1Oc1ccccc1)N1CCN(c2ccccn2)CC1,3,36*,-1,/,/,16,-8,47*,-3
COc1ccc(C(=O)N/C(=C/c2ccco2)C(=O)N2CCCCCC2)cc1,-5,50*,-8,10,5,28,-4,-32,-18
O=C(Nc1ccc(C2=NCCN2)cc1)c1ccc(C(=O)Nc2ccc(C3=NCCN3)cc2)c([N+](=O)[O-])c1,0,73*,6,-1,7,107*,35,61*,-21
Cc1cc(SCC(=O)c2ccccc2)nc(=O)[nH]1,2,22,1,3,0,3,/,/,/
N#CCc1ccc(Oc2ncc(C(F)(F)F)cc2Cl)cc1,2,1,5,0,5,42,/,/,/
O=C(CCC(=O)Nc1nnc(C2CCCCC2)s1)Nc1ccc(F)cc1,0,0,7,-5,4,-2,/,/,/
O=C(CCN1C(=O)/C(=C/C=C/c2ccccc2)SC1=S)Nc1nc2ccccc2s1,3,54*,-2,5,2,-10,32,-14,-51
Cc1c(C)c2ccc(OCC(=O)N(C)C3CCS(=O)(=O)C3)c(C)c2oc1=O (stereo not drawn),-5,-4,-5,1,4,-3,/,/,/
CN1C=CC(=CC=C2C=CC(=O)C=C2)C=C1,-5,82*,-2,12,-1,-8,43*,-13,31
OC(CNCC1CCCO1)COc1ccc(OCC(O)CNCC2CCCO2)cc1 (stereo not drawn),-5,3,3,3,4,-2,/,/,/
Cn1c(N)c(C(=O)COC(=O)c2cc(-c3ccccc3)nc3ccccc23)c(=O)n(Cc2ccccc2)c1=O,0,45*,-3,6,1,/,33,2,20
CCc1noc(C)c1C(=O)NNC(=O)COc1ccc(C)cc1,1,-5,-3,-2,2,/,/,/,/
CC(SCc1ccc(C(=O)O)o1)c1ccc(C(=O)O)o1 (stereo not drawn),3,143*,5,-1,-1,-2,-8,-30,-8
O=S(=O)(c1ccc(F)cc1)N1CCN(CCc2ccccc2)CC1,0,-15,-1,-1,-2,-2,/,/,/
Cc1ccc(Nc2cc(C)nn2-c2nc(C)cc(C)n2)cc1,0,-4,3,-4,2,6,/,/,/
COc1ccc(CNC(=O)CN(c2cccc([N+](=O)[O-])c2)S(C)(=O)=O)cc1,2,-4,-3,-2,-3,5,/,/,/
O=C(CCCn1c(=S)[nH]c2ccccc2c1=O)N1CCN(c2cccc(Cl)c2)CC1,3,96*,-1,-1,9,?,64*,65*,4
CCN1CCN(Cc2ccc(NC(=O)c3cc(NC(=O)c4cncc(-c5ccc(C#N)cc5)c4)cc(OC)c3)cc2C(F)(F)F)CC1,-5,64*,5,0,10,1,56*,-44,60*
SMILES,Rin1 Abl inh,Rpn11 block,IDE cell activ,TPT1 inh,IDE cell inh,Calb FLC,Rpn11 inh conf,MMP-2 inh,Thrombin inh
COc1ccccc1CNC(=O)c1nn(C)c2c1CS(=O)(=O)c1ccccc1-2,1,0,4,-1,-4,-13,/,/,/
O=C(N/N=C/c1c(O)ccc2ccccc12)c1ccc[n+](CCO)c1,-16,15,-4,10,9,-4,/,/,/
CCC(C)(C)NC(=O)Cc1ccc(OC)c(OC)c1,2,138*,5,2,-2,2,6,-15,-8
CC(C)Cc1cc(-c2ccco2)c(C#N)c(N)n1,-2,60*,5,-4,-3,15,-6,-9,-6
C=CCn1cnc2c(c1=O)c1nc3ccccc3nc1n2/N=C/c1cccc(OC)c1OC,-1,192*,-4,-3,1,/,5,-25,-2
Oc1c(CN2CCOCC2)cc(CN2CCOCC2)cc1CN1CCOCC1,0,44*,2,/,/,/,3,-19,3
CC1CN(c2nc3ccccn3c(=O)c2/C=C(\C#N)C(=O)N2CCOCC2)CC(C)O1 (stereo not drawn),1,-2,0,-1,5,2,/,/,/
COc1ccc(CCCC(=O)NCC(=O)N/N=C/c2cc(Cl)ccc2OC)cc1,-4,4,2,/,/,0,/,/,/

# From PubChem
